Compounds without any hit were thinned out: in the full panel of roughly 83,000, 20% have a hit.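 Cells were grown in 96-well plates and exposed to the test compound at a single concentration for 48 hours; results are reported as percent growth, with values below 10 considered active.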 Unmarked numbers belong to inactive results. Activity calls are given as the source filed them.
How the values were obtained:
Test in all cases: NCI-60 one-dose screen, 48 h (100 = growth as untreated, 0 = no growth, -100 = all killed)
Conditions in all cases: 10 µM unless noted
[1] = tested on: NCI-H23 lung
[2] = tested on: NCI-H226 lung
[3] = tested on: NCI-H322M lung
[4] = tested on: HOP-62 NSCLC
[5] = tested on: NCI-H460 lung
[6] = tested on: NCI-H522 lung
[7] = tested on: A549/ATCC NSCLC
[8] = tested on: 786-0 renal
[9] = tested on: COLO 205 colon
[10] = tested on: DU-145 prostate
[11] = tested on: K-562 leukemia
[12] = tested on: MALME-3M melanoma
[13] = tested on: MDA-MB-231 breast
[14] = tested on: RXF 393 renal
[15] = tested on: SF-268 CNS
[16] = tested on: SF-295 CNS
[17] = tested on: SF-539 CNS
[18] = tested on: UACC-257 melanoma
[19] = tested on: M14 melanoma

Structure (SMILES)	growth [1]	growth [2]	growth [3]	growth [4]	growth [5]	growth [6]	growth [7]	growth [8]	growth [9]	growth [10]	growth [11]	growth [12]	growth [13]	growth [14]	growth [15]	growth [16]	growth [17]	growth [18]	growth [19]
CC(C)[C@@]12C[C@@H](OC(=O)[C@H]3CO3)[C@@](C)(O1)[C@@H]1CC[C@@H](C)[C@H]1[C@@H]2OC(=O)/C=C/c1ccccc1	88.4%	54.1%	85.4%	72%	89.8%	72.2%	61.5%	91.3%	109%	102%	90.1%	87%	78.7%	59.6%	54.8%	85.2%	91.1%	68.3%	102%
C=C1C(=O)O[C@H]2[C@H]1CC/C(COC(=O)NCc1cccc(OC)c1)=C\CC[C@@]1(C)O[C@@H]21	73.4%	67.3%	90.6%	65.6%	55%	-70.3% (active)	50.7%	-48.9% (active)	-71.3% (active)	19.7%	4.46% (active)	-26.4% (active)	64.4%	-57.1% (active)	58.2%	71.5%	21.4%	25.4%	-7.62% (active)
C#C[C@]1(O)CC[C@H]2[C@@H]3CC=C4c5sc(-c6cccc(Br)c6)nc5CC[C@]4(C)[C@H]3CC[C@@]21C	82.9%	97.9%	73.5%	91.5%	78.1%	62.3%	81.2%	51.9%	118%	88.6%	6.54% (active)	100%	79.9%	37.3%	72.4%	55.5%	37.6%	80.7%	69.3%
COc1cc(C)c(Cl)cc1C1=NN(c2ccc(S(N)(=O)=O)cc2)C(/C=C/c2ccccc2)C1 (configuration not stated)	50.5%	31.9%	107%	59.7%	26.8%	27%	34%	63.4%	38.3%	82.6%	23.1%	85.6%	88.4%	58%	70.2%	63.7%	103%	83.4%	72.2%
CCCCCCCCN=C(NCCCCCCCC)SCc1cccc2ccccc12	-81.2% (active)	-84.2% (active)	-1.49% (active)	-97.7% (active)	-89.1% (active)	-83.3% (active)	-75.8% (active)	-88.1% (active)	-99.7% (active)	-74.3% (active)	-13.4% (active)	-44.3% (active)	-92.6% (active)	-78.6% (active)	-90.8% (active)	-85.1% (active)	-87.1% (active)	-77.7% (active)	-86.6% (active)
COc1cc2ncnc(Nc3ccc(S(=O)(=O)Nc4cc(C)on4)cc3)c2cc1OCCCN1CCN(c2ccc([N+](=O)[O-])cc2)CC1	103%	107%	103%	106%	110%	94.7%	106%	109%	105%	112%	120%	104%	97.9%	115%	102%	109%	102%	107%	98.4%
O=[N+]([O-])c1ccc(N=Nc2c(NNc3ccc([N+](=O)[O-])cn3)cc(S(=O)(=O)O)c3ccccc23)nc1	81.2%	95.8%	60.8%	85.5%	63.7%	84.9%	89.2%	109%	106%	74.9%	94.3%	129%	57%	120%	63.9%	114%	89.3%	101%	60.6%
O=c1c2cc(Br)cc(Br)c2nc(-c2ccc(Cl)cc2)n1/N=C/c1cccc(F)c1	53.6%	40.9%	49.3%	10.8%	40.1%	38.9%	48.6%	9.97% (active)	54.3%	91.4%	63.2%	63.3%	46.1%	47.2%	70.4%	41%	64.4%	93%	67.5%

From PubChem BioAssay (NCI)
